Here are results for 11 compounds from ChEMBL document CHEMBL3988442, “University of Dundee, Small-Polar-MMV Screening Library” (2021).

SMILES strings stand for the structures. For some of these results: Potency and affinity values are given separately.

Common to all, as to set-up: scale not given: direction of the effect not stated beside the values
Experiment [1] concerns the target Protein translocase subunit SecA (Escherichia coli (strain K12)) (UniProt P10408). Briefly: Assay to Identify E. coli SecA ATPase Inhibitors. The settings on record: 30 µM. Type of experiment: functional.
In experiment [2] the target is T1, Ubiquitin-activating enzyme e1, putative (Leishmania donovani (strain BPK282A1)) (UniProt E9BSI1).
T1 sequence (whole entry): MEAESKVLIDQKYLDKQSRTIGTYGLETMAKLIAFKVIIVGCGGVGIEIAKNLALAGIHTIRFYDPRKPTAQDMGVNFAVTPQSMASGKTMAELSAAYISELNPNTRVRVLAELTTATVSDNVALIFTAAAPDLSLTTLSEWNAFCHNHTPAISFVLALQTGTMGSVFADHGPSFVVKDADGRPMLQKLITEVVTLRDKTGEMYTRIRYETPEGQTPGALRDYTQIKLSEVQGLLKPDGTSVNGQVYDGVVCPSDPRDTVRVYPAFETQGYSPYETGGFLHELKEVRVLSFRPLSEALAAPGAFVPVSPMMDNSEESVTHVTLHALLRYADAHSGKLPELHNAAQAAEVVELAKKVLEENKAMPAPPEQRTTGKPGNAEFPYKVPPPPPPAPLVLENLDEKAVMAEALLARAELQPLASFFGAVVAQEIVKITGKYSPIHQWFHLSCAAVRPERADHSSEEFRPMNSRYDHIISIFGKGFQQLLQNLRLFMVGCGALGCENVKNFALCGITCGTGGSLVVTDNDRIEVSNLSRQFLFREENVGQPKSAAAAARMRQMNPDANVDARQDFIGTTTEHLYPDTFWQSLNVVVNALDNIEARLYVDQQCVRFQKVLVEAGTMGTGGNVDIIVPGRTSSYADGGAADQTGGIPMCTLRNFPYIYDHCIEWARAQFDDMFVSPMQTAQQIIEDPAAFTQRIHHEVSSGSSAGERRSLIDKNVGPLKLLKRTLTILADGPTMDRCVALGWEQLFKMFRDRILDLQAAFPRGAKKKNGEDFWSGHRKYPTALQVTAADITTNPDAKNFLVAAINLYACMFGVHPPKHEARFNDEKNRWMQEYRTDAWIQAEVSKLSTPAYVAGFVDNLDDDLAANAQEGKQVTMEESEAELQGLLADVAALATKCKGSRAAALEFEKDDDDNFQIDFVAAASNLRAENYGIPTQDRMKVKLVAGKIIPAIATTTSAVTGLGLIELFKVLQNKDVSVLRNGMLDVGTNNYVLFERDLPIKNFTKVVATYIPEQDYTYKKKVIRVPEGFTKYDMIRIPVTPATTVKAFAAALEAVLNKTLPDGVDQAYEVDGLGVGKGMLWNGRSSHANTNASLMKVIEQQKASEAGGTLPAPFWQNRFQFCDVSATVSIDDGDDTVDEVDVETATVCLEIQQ
Briefly: Leishmania donovani Ubiquitin Activating Enzyme (LdE1). Type of experiment: functional. The settings on record: 30 µM.

Experiment [3] concerns the target AMP-activated protein kinase, AMPK (Homo sapiens) (UniProt P54646+O43741+P54619+Q9UGJ0+Q9Y478+Q13131+Q9UGI9). Briefly: AMP-dependent Kinase enzyme assay. An in vitro enzyme assay that detects ADP turnover that is directly proportional to AMPK activity. This uses naive AMPK that is activated during the assay with MK-8722. To be noted: 30 µM. The class given is functional.

The target of experiment [4] is Sialic acid-binding Ig-like lectin 9 (Homo sapiens) (UniProt Q9Y336). Briefly: Hs-Siglec9 ALPHAscreen SOP 20170721. The settings on record: 10 µM.
Chain of Sialic acid-binding Ig-like lectin 9 (Homo sapiens) (Q9Y336 whole entry): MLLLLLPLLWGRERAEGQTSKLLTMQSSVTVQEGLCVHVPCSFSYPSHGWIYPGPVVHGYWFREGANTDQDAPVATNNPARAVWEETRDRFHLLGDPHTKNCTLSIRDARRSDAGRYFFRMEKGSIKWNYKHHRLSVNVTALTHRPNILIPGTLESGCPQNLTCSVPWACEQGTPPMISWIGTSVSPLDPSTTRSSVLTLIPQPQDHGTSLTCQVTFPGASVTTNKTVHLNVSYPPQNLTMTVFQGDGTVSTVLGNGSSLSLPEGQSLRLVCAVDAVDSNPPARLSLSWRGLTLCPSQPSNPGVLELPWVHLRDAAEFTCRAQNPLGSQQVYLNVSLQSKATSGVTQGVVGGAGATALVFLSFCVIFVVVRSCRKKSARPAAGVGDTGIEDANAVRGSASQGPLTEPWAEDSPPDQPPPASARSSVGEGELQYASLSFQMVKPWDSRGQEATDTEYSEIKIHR
Another experiment deals with Trypanosoma cruzi. Briefly: Trypanosoma cruzi phosphomannomutase and mannose-1-phosphate guanylyltransferase assay. The class given is functional. The settings on record: 10 µM.
The target of experiment [5] is T2, Arginase-2, mitochondrial (Homo sapiens) (UniProt P78540).
T2 sequence (whole entry): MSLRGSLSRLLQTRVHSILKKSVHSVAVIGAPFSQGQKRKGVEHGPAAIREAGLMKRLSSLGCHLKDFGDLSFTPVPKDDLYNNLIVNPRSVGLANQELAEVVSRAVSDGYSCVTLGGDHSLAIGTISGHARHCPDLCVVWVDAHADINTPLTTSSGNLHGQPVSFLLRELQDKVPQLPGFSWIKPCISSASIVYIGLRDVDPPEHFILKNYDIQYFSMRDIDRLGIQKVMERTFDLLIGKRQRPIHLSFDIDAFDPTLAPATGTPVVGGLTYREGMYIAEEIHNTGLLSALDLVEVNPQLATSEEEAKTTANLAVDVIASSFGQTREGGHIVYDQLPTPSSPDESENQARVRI
Briefly: in vitro enzyme assay to detect the production of urea directly proportional to the activity of Arginase II. Also: in the data most compounds retested in dose-response had high values. The class given is functional. To be noted: 33.3 µM.

Experiment [6] addresses T3, Proteasome subunit beta (Trypanosoma cruzi) (UniProt O96673).
T3 sequence (whole entry): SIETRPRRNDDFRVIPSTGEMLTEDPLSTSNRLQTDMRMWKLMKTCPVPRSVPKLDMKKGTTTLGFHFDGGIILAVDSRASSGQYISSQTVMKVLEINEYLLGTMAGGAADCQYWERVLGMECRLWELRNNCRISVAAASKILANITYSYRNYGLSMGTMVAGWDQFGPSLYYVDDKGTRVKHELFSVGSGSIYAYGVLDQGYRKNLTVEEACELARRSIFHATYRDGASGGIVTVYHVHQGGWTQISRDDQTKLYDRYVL
Briefly: Trypanosoma cruzi proteasome chymotrypsin-like activity (TcProtChymo) assay. Also: in the data most compounds retested in dose-response had high values. Type of experiment: functional. The settings on record: 9.37 µM.

The species entered for another experiment is Homo sapiens. Briefly: To identify inhibition of the IFN signalling (Jak-Stat) pathway via expression of an eGFP reporter gene under the control of an IFN-stimulated response element (ISRE) containing MxA promoter. Type of experiment: functional. The settings on record: 30 µM.
Experiment [7] deals with T4, Tyrosyl-tRNA synthetase, putative (Trypanosoma cruzi (strain CL Brener)) (UniProt Q4DSP6).
T4 sequence (whole entry): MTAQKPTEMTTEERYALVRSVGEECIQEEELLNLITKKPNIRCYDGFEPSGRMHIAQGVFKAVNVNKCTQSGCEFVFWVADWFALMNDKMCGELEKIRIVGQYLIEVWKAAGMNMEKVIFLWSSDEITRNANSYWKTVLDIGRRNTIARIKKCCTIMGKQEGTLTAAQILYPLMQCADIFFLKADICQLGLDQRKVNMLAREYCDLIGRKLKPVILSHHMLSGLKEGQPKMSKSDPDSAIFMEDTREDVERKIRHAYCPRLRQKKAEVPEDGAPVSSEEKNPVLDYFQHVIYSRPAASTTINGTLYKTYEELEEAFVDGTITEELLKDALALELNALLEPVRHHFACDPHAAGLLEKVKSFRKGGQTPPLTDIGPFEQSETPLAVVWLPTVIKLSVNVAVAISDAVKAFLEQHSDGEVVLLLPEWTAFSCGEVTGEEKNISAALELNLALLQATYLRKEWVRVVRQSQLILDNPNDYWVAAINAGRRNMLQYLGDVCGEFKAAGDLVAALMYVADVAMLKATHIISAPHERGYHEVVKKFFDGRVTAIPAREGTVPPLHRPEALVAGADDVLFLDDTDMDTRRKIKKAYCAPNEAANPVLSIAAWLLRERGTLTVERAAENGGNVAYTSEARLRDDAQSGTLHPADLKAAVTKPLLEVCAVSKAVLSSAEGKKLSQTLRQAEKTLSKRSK
Briefly: Trypanosoma cruzi tyrosyl tRNA synthetase (TcYRS) _High Tyrosine SOP. Also: in the data most compounds retested in dose-response had high values. Type of experiment: functional. The settings on record: 30 µM.

The target of experiment [8] is T4, Tyrosyl-tRNA synthetase, putative (Trypanosoma cruzi (strain CL Brener)). Briefly: Trypanosoma cruzi tyrosyl tRNA synthetase (TcYRS) SOP. Type of experiment: functional. The settings on record: 30 µM.
The target in experiment [9] is Chromo domain-containing protein 1 (Saccharomyces cerevisiae (strain ATCC 204508 / S288c) (Baker's yeast)) (UniProt P32657). Briefly: ScCHD-1 Enzyme Inhibition Assay. Also: in the data most compounds retested in dose-response had high values. The settings on record: 30 µM. The class given is functional.
Chain of Chromo domain-containing protein 1 (Saccharomyces cerevisiae (strain ATCC 204508 / S288c) (Baker's yeast)) (P32657 whole entry, the tested form may be a part): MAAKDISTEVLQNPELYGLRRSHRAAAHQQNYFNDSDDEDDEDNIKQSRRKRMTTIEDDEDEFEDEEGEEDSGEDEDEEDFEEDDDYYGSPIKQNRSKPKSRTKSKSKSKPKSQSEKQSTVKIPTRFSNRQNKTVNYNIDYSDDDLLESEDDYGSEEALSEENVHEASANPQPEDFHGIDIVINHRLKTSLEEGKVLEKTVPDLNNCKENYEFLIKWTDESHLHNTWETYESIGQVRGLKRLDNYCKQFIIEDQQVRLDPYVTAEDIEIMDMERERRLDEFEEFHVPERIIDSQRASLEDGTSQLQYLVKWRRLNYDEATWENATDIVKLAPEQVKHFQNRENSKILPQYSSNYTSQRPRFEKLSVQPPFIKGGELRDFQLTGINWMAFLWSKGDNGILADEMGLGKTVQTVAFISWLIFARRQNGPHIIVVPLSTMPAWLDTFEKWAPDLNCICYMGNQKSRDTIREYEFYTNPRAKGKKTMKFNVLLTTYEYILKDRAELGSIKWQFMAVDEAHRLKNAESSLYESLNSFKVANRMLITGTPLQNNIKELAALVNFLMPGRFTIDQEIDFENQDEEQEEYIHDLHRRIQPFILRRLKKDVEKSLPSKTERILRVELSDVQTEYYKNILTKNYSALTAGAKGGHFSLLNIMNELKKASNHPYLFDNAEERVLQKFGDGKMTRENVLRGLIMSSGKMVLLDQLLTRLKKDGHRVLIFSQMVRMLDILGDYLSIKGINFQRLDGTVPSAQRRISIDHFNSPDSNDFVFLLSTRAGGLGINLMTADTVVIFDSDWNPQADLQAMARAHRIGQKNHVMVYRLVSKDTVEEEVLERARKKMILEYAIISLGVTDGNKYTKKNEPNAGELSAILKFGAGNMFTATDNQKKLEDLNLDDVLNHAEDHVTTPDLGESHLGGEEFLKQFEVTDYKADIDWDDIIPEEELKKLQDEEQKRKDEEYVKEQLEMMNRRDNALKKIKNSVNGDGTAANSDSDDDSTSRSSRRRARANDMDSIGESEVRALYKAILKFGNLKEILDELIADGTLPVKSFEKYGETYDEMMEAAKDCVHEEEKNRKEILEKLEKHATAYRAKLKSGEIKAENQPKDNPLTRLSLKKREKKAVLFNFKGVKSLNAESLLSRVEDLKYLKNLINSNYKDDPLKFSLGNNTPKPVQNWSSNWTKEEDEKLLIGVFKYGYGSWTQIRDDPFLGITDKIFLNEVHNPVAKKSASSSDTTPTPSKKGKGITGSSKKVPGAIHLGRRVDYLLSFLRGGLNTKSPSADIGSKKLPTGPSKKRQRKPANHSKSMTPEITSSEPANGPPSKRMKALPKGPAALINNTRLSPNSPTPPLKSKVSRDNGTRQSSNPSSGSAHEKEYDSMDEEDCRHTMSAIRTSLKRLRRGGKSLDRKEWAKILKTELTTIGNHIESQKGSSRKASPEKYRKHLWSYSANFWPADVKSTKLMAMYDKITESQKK

Chain of Protein translocase subunit SecA (Escherichia coli (strain K12)) (P10408 whole entry): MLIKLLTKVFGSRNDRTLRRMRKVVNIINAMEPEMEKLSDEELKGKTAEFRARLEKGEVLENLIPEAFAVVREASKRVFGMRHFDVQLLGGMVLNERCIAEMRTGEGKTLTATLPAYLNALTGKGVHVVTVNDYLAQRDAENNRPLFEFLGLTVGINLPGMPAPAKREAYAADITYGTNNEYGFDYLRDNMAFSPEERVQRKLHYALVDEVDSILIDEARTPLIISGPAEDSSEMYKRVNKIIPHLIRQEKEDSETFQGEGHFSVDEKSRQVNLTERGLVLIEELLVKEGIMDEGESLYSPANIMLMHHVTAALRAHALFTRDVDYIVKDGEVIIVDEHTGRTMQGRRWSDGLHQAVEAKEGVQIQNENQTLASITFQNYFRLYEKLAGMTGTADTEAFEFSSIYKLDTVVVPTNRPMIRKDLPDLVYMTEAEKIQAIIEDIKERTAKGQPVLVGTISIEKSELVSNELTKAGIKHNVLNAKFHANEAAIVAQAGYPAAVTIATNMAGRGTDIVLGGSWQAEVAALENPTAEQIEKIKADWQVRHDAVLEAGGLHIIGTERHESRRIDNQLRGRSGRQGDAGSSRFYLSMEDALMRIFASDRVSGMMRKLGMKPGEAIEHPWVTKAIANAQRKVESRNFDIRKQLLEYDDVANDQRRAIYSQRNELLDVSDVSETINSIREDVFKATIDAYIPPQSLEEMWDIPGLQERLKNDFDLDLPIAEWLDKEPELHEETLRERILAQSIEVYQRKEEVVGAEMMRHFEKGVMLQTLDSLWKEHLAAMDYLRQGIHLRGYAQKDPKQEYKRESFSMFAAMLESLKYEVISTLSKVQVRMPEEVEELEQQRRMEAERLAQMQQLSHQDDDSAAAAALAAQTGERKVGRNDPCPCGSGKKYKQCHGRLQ

For `CN1CCN(C[C@@H]2OC[C@H]3CN(Cc4ccsc4)CC[C@H]32)CC1`, the Percent Effect in experiment [1] is -2.51%; in [2], 0%; in experiment [3] it was 1.23%; in experiment [4] it was -2.48%; in the experiment on Trypanosoma cruzi it was 6.95%; in experiment [5] it was -43.2%. The Percent Effect is 5.81% in [6]; -3.23% in the experiment filed under Homo sapiens; 3.12% in experiment [7]; 0% in [8]; -4.8% in [9].

In the case of `CCC(=O)N(C)C1CCN(Cc2ncc(C)c(OC)c2C)CC1`, the Percent Effect was -5.54% in experiment [1]; 18.2% in experiment [2]; -1.36% in experiment [3]; -0.124% in experiment [4]; 2.25% with Trypanosoma cruzi; 2.13% in [5]. Also, the Percent Effect is 18.9% in experiment [6]; 16.3% in the experiment listed under Homo sapiens; 5.83% in experiment [7]; 19.5% in [8]; -7.08% in [9].

Consider `CCc1c(C)nc2n(c1=O)CC(C(=O)Nc1nc3c(s1)CCCC3)CS2` (stereo unspecified), for which the Percent Effect in [1] was -2.52%; in [2], 13%; in [3], 6.33%; in [4] it was 7.47%; in the experiment with Trypanosoma cruzi it was 2.86%; in experiment [5] it was -4.52%. The Percent Effect in experiment [6] was 7.66%; in the experiment filed under Homo sapiens, 18.6%; in experiment [7], 6.35%; in experiment [8], 14.1%; in experiment [9] it was -8.32%.

Regarding `CS(=O)(=O)c1ccc(OCCNCc2ccc(F)cc2F)cc1`, the Percent Effect in experiment [1] is -5.74%; in experiment [2], 8.22%; in [3], 1.54%; in experiment [4], 2.33%; in the experiment on Trypanosoma cruzi, 4.37%; in experiment [5], -7.19%. Moreover, the Percent Effect in [6] is 9.85%; in the experiment filed under Homo sapiens it was 6.01%; in [7], 8.33%; in experiment [8], 13.6%; in [9] it was -1.49%.

`Cc1ncsc1C(=O)NC1CCN(CC(=O)N(C)C(C)(C)C#N)CC1`: the Percent Effect is -9.21% in [1]; 7.89% in [2]; -2.06% in experiment [3]; 0.841% in [4]; -1.77% in the experiment on Trypanosoma cruzi; 1.08% in experiment [5]. The Percent Effect was -2.45% in [6]; 23.3% in the experiment listed under Homo sapiens; 1.48% in experiment [7]; -1.24% in [8]; 2.71% in [9].

As to `Cc1noc(C(C)C)c1C(=O)N1CCOCC1CC(=O)c1ccco1` (stereo unspecified), the Percent Effect in [1] is -0.641%; in experiment [2], 0%; in experiment [3], 17.2%; in experiment [4] it was -3.82%; in the experiment on Trypanosoma cruzi it was 0.487%; in experiment [5] it was 1.18%. For the same compound, the Percent Effect in experiment [6] was 7.38%; in the experiment filed under Homo sapiens, -20.2%; in experiment [7], -2.13%; in [8], -7.79%; in experiment [9], -0.46%.

For `CCn1ccnc1CN1CCN(Cc2ccccn2)CC1C` (stereo unspecified), the Percent Effect was 1.15% in experiment [1]; 5.41% in experiment [2]; -1.29% in [3]; 3.52% in experiment [4]; -3.91% in the experiment with Trypanosoma cruzi; 5.42% in experiment [5]. In addition, the Percent Effect in experiment [6] stood at 9.04%; in the experiment listed under Homo sapiens it was 12.7%; in [7], 8.91%; in experiment [8], 13.4%; in experiment [9], 14%.

Take `CCS(=O)(=O)N1CCC(c2nnc(CN3CCCC3)n2C2CC2)CC1`: the Percent Effect in [1] is -1.74%; in experiment [2] it was 8%; in [3], -4.77%; in experiment [4], 9.36%; with Trypanosoma cruzi, 2.82%; in experiment [5] it was 12.5%. Besides, the Percent Effect was 3.49% in experiment [6]; 19.7% in the experiment listed under Homo sapiens; 7.1% in experiment [7]; 16.1% in [8]; -7.31% in experiment [9].

For `CCCc1noc(CN2CCCC2c2ccsc2)n1` (stereo unspecified), the Percent Effect in [1] was -2.78%; in experiment [2], -10.1%; in experiment [3], -1.69%; in experiment [4] it was -2.76%; in the experiment with Trypanosoma cruzi, 1.04%; in experiment [5], -8.37%. The Percent Effect in [6] amounted to 3.19%; in the experiment listed under Homo sapiens, 11.1%; in [7] it was 0.493%; in experiment [8], 1.27%; in [9] it was 6.54%.

Take `Cc1cccc2[nH]c(C3CCN(C(=O)c4ccnn4C)CC3)nc12`: the Percent Effect is -4.98% in experiment [1]; 7.79% in [2]; 3.06% in experiment [3]; 3.85% in [4]; -4.62% in the experiment with Trypanosoma cruzi; -23.4% in experiment [5]. Also, the Percent Effect in experiment [6] is 15.1%; in the experiment listed under Homo sapiens, 2.04%; in experiment [7], 9.68%; in experiment [8], 13.6%; in [9] it was -3.54%.

Take `Cc1ccn(-c2ccc(C(=O)N3CCCC(C(N)=O)C3)cc2)n1` (stereo unspecified): the Percent Effect in [1] was -6.07%; in experiment [2], 10.1%; in experiment [3] it was -10.5%; in experiment [4] it was 3.7%; in the experiment with Trypanosoma cruzi, -5%; in [5] it was -1.9%. Besides, the Percent Effect in experiment [6] is 5.16%; in the experiment filed under Homo sapiens it was 28.1%; in [7], 0.493%; in experiment [8], 8.86%; in [9] it was -4.17%.
